# A selection: hits, their analogues and other compounds. The true share with any hit is near 28%.
# D1 mod: D1 CRE-luciferase signal change, two-sided – cell-based, HEK293 D1, dopamine EC30, D1 allosteric modulator project, primary screen; D(1A) dopamine receptor (Homo sapiens), P21728; dopamine EC30 potentiation; actives deviate in either direction; B-score at 10 µM; hit rate 5.9% among 58,000; AID 641, 2007;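 active = luminescence count or its row- and column-corrected plate score outside the 99.7% band of the plate's sample wells, on either side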
# CYP2C19 inh: blockers of cytochrome P450 2C19 activity – biochemical, luminescence, ADME assay, primary screen; inhibition, % at 5 µM; hit rate 21% among 96,000; AID 778, 2007; CYP2C19 Supersomes, luciferin-H EGE luminescence, 30 min;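 active = CYP2C19 inhibition above a set limit at 5 µM in the primary screen, cut at about 50% in these data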;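 also: plate controls were negative control wells for no effect and 2.5 mM tranylcypromine positive control for full effect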
# CYP2C9 act: human CYP2C9 activators, primary screen, biochemical, luminescence; recombinant CYP2C9, luciferin-H conversion; stronger effect = higher value; factor 1 = untreated enzyme, 0 = blocked; activation factor at 5 µM; hit rate 1.4% among 96,000; AID 1024, 2008;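 active = activation factor of 2 or more for CYP2C9 at a 5 µM dose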;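 also: 0 = sulfaphenazole-blocked wells and 1 = vehicle-only wells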
# hDAT+cocaine: changed hDAT dopamine uptake under cocaine IC80, either direction, primary screen, cocaine antagonist project, cell-based, LLC-PK1 hDAT, [14C]-dopamine uptake, MLSMR; Sodium-dependent dopamine transporter (Homo sapiens), Q01959; AID 449768, 2010; hit rate 1.3% among 110,000; B-score at 10 µM; LLC-PK1 hDAT cells, [14C]-dopamine uptake with cocaine IC80; actives deviate in either direction;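 active = Z score or B-score, a plate-position-corrected score, falls beyond the plate's 99.7% confidence bounds, in either direction; inactive = both scores lie inside the 99.7% bounds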;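 also: scored against the spread of the other compound wells on the same plate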
# Target sequence (Q01959 whole entry, looked up): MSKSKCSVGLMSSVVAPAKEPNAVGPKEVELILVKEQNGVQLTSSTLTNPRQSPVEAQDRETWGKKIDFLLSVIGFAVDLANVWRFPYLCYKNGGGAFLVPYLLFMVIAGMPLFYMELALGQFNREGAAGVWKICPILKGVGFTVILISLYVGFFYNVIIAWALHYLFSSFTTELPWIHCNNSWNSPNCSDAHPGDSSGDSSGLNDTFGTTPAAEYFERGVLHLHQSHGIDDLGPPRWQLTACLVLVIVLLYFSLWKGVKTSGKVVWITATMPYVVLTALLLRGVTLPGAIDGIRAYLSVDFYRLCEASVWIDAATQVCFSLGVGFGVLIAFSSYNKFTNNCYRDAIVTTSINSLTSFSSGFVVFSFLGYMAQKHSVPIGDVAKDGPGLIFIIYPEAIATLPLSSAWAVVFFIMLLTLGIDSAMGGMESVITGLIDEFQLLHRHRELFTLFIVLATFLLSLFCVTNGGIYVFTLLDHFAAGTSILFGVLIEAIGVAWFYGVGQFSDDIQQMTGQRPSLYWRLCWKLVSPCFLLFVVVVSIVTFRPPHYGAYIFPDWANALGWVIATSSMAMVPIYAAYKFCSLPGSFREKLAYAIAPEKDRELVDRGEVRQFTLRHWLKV
# CYP2C19 act: human CYP2C19 activators, primary screen, biochemical, luminescence; Cytochrome P450 2C19 (Homo sapiens), P33261; recombinant CYP2C19, luciferin-H EGE luminescence; stronger effect = higher value; 0 = fully inhibited enzyme, 1 = untreated enzyme; activation factor at 5 µM; 96,000 tested, under 10 active; AID 1025, 2008;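 active = activation factor of at least 2 at 5 µM in the primary screen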;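 also: 0 = wells with 2.5 mM tranylcypromine and 1 = vehicle-only wells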
# CYP2C9 inhib: blockers of cytochrome P450 2C9 activity – biochemical, luminescence, ADME assay, primary screen. hit rate 20% among 96,000. inhibition, % at 5 µM. P11712. CYP2C9 Supersomes, luciferin-H conversion;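 active = blocking of liver enzyme CYP2C9 beyond about 50% at 5 µM, limit read from the data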
# Numbers without * were called inactive; x = not tested or not shown.
SMILES,D1 mod,CYP2C19 inh,CYP2C9 act,hDAT+cocaine,CYP2C19 act,CYP2C9 inhib
O=C(c1cnc2n(c1=O)CCS2)N1CCN(C(c2ccccc2)c2ccc(Cl)cc2)CC1 (stereo not drawn),0.0281,62.3*,0.6,0.0865,0.4,44.3
c1ccc(-c2nc3c(ccc4ccccc43)[nH]2)nc1,x,x,x,4.12*,x,x
O=C(CSc1nnc(-c2ccccn2)n1Cc1ccco1)Nc1ccc2c(c1)OCO2,x,-1.4,0.6,-0.373,1,37.3
O=C(O)CCSc1nc(C(F)(F)F)cc(=O)n1-c1ccccc1,x,2.1,0.9,-0.249,1,11.5
CCCNc1nc(Nc2ccc(C)cc2)nc(N2CCCC2)n1,x,-4.0,0.8,0.0328,1,21.7
C=CCn1c(CCNC(=O)c2cccs2)nnc1SCC(=O)Nc1cccc(F)c1,x,71.8*,0.1,0.468,0.3,90.3*
COc1ccc(Cl)cc1N1Cc2ccccc2C1,x,14.3,0.7,-0.761,0.9,27.0
COC(=O)C1=C(O)C(C(=O)OC)C(c2ccc(C)cc2)C(C#N)(C#N)C1c1ccc(C)cc1 (stereo not drawn),x,x,x,-0.746,x,x
CSc1cccc(NC(=O)C(C)NS(=O)(=O)c2ccc(F)cc2)c1 (stereo not drawn),x,61.8*,1,-0.405,0.4,-0.7
CC(C)OC(=O)CCC1(C(=O)O)CCC(=O)NC1 (stereo not drawn),-0.164,-12.5,1.1,0.209,1.1,-14.9
CC(C)(C)c1ccc(NC(=O)c2ccc3c(c2)S(=O)(=O)c2ccccc2C3=O)cc1,x,x,x,0.196,x,x
CCOc1ccc2c(c1)c1nnc(SCC3CCCO3)nc1n2C (stereo not drawn),1.6,47.1,0.5,1.55,0.5,47.5
Cc1ccc(NC(=O)C2CCCN2S(=O)(=O)c2ccc(F)cc2)c(C)c1 (stereo not drawn),0.00198,43.6,0.7,0.302,0.6,29.4
CCCCCN=C(C)c1c(O)c2ccccc2oc1=O,2.66,88.2*,0.2,0.853,0.1,77.8*
O=C(O)CCC(=O)c1ccc2c(c1)OCCO2,-0.0698,-15.4,1.1,-0.216,1.2,-6.6
COc1ccccc1-c1nc(-c2ccc(C)nc2OC)no1,0.0213,61.5*,1,1.52,0.4,4.1
O=C1C=C(NCc2ccco2)C2(CCCCC2)O1,-0.138,7.9,0.9,0.126,0.9,7.2
CC(C)c1nnc(NC(=O)CCCCCN2C(=O)C3C4C=CC(C4)C3C2=O)s1 (stereo not drawn),x,-1.9,0.8,0.715,1,19.1
CCCCCCN1CC(O)=C(c2nc3ccccc3[nH]2)C1=N,-0.0105,58.8*,0.1,-0.353,0.4,89.9*
Cc1noc(C)c1COC(=O)CCc1nc2ccccc2c(=O)[nH]1,-0.229,41.2,0.4,-0.424,0.6,58.6*
COc1ccccc1N1CCN(S(=O)(=O)c2cccc(F)c2)CC1,0.696,96.5*,0.1,-1.56,0,89.1*
CCCNS(=O)(=O)c1cc(Br)cc2c1N(C(=O)CC)CC2,-0.156,36.2,1.6,0.811,0.6,-57.8
Cc1nc(SCc2ccccc2)c(C(F)(F)F)c(=O)[nH]1,-0.0151,47.8,0.6,0.428,0.5,44.1
CCN(CC)S(=O)(=O)c1ccc2oc(C(=O)O)c(C)c2c1,-0.487,-3.5,0.2,-0.787,1,76.7*
CNc1ccccc1-n1ccc(-c2ccccc2)n1,0.494,71.7*,0.7,-0.494,0.3,29.0
C=CCN1C(c2ccccc2)=CS/C1=C(\C#N)c1nnc2n1CCCCC2,-0.557,83.1*,0.7,0.906,0.2,27.2
O=c1[nH]c2ccc(S(=O)(=O)Nc3ccc(-c4nnc5n4CCCCC5)cc3)cc2o1,-5.01*,6.7,0.7,-0.672,0.9,30.9
O=C(CS(=O)(=O)c1c[nH]c2ccccc12)N1CCCc2ccccc21,x,94.2*,1.8,-0.0365,0.1,-81.2

# Screening data deposited in PubChem by several laboratories.
